Gal4-VP16 FLuc: Gal4-VP16 reporter inhibition counter-screen; Drosophila S2 Gal4-VP16 UAS-luciferase, luminescence, 20 h; Potency, µM (series often up to 53.6 µM), without a hit: top-dose activity, negative = inhibition, hits mostly inhibitors; 310,000 tested, 3.5% active; AID 2546;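 also: Gal4-VP16 expression switched on by copper sulfate through the metallothionein promoter; potency is read from the fitted curve at half-maximal effect; nearly all actives have a fitted effect of over 50% in size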
TrxR1 substrate: substrates of rat thioredoxin reductase 1; O89049; purified TrxR1 substrate turnover, NADPH consumption readout; Potency, µM (top dose mostly 114 µM), for the others: at the top dose activity change, negative = substrate turnover; 390,000 tested, 0.01% active; AID 588456; also: potency is read from the fitted curve at half-maximal effect; nearly all actives have a fitted effect of over 50% in size
Target sequence (O89049 whole entry, looked up): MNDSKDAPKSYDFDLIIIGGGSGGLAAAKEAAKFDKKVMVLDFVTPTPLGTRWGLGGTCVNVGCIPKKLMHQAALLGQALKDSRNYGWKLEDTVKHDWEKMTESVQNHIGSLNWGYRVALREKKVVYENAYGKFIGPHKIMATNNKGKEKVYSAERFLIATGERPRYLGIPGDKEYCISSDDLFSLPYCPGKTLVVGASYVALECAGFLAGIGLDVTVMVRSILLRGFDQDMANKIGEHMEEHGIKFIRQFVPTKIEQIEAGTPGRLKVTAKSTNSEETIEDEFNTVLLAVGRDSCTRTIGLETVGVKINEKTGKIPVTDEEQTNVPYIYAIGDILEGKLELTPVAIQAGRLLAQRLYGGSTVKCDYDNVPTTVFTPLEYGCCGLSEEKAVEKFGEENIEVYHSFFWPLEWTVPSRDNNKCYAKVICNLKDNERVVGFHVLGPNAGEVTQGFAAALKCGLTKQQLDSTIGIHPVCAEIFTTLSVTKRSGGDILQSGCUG
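Rat TrxR1, dispensed at 90 nM, was prereduced with 400 uM NADPH (final) for 5 min at ~22 deg C, then incubated with compound 15 min before 400 uM selenite. A first-read NADPH fluorescence drop versus no-compound background flagged substrates.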
GALK inh: galactokinase (human) inhibition; P51570; Potency, µM (highest dose often 57.5 µM), inactives show top-dose activity change, negative = inhibition, most hits filed as inhibitors; Purified GALK, Kinase-Glo residual ATP luminescence; 270,000 tested, 0.007% active; also: potency is read from the fitted curve at half-maximal effect
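ATP-depletion format; final 35 uM ATP, 100 uM D-galactose, 5 nM enzyme; pH 8.0 HEPES/Mg2+ buffer; 60 min RT; luminescence read 10 min after detection reagent.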
Coupling enz: coupling enzyme interference in Giardia aldolase counter-screen. coupling enzyme system counterscreen, AmpLite Red fluorescence. 290,000 tested, 0.67% active. AID 2472. activity change, negative = inhibition, % at 58.2 µM, hits read low; in the data active = activity change below about -30%
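Compounds tested against the coupling enzymes alone at 57.5 uM final; readout was AmpLite Red fluorescence (525/598 nm) after 20 min at RT.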
RORg inh: ROR gamma (mouse) transcription inhibition; Drosophila S2 Gal4-RORgamma UAS-luciferase reporter, 20 h; Potency, µM (top dose mostly 53.6 µM), for inactives: at the top dose activity change, negative = inhibition, actives largely listed as inhibitors; 310,000 tested, 5.4% active; also: potency is read from the fitted curve at half-maximal effect; nearly all actives have a fitted effect of over 60% in size
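Schneider cells (Drosophila), stable Gal4 DBD–ROR gamma + UAS-luc; 1 hr cmpd preincubation; Cu2+ induction 700 uM final; 20 hr ambient; luminescence.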
rTrxR1 inhibitor: blocks rat thioredoxin reductase 1; O89049; recombinant rTrxR1, NADPH fluorescence consumption, selenite substrate; Potency, µM (series often up to 114 µM), for the others: at the top dose activity change, negative = inhibition, most hits filed as inhibitors; 390,000 tested, 1% active; AID 588453; also: potency is read from the fitted curve at half-maximal effect; nearly all actives have a fitted effect of over 65% in size
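Rat TrxR1 (90 nM in the dispensed reagent) was pre-reduced with 400 uM NADPH for 5 min at room temperature, then incubated with compound for 15 min. After 400 uM selenite was added, NADPH fluorescence (Ex 340/Em 450 nm) was followed for 8 min.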
* = called active by the depositor; ? = inconclusive; . = no result shown; ! = a repeat was not active; [ ] = dose if it differs, or a comment. In the library only some 5.9% were active in any assay of this set; here they are far more common. Unless noted, calls follow the shape of the dose curve; as a rule, active = well fitted curve in the direction sought with a large enough effect; inconclusive = small, poorly fitted or top-dose-only effect, or another doubt; inactive = no such curve, though single readings can be large; an effect the other way counts as inactive or inconclusive. % is scaled to controls: 0 for no effect and ±100 for the full control effect.

SMILES | Gal4-VP16 FLuc | TrxR1 substrate | GALK inh | Coupling enz | RORg inh | rTrxR1 inhibitor
Cc1ccc(C2N(c3nccs3)C(=O)C3CCCN32)cc1 (stereo not drawn) | -16% | -2% | 2% | -2 | 13µM* | 1%
CCOc1cc2[nH]c(=S)n(CCCN3CCN(C)CC3)c(=O)c2cc1OCC | . | 4% | . | . | . | 7%
COC(=O)[C@@H]1[C@@H]2C[C@H]3c4[nH]c5ccccc5c4CCN3C[C@@H]2CC[C@@H]1O | -10% | . | . | -41*! | -1%[10 µM] | .
CC1CN(C(=S)Nc2ccccc2)N(c2ccccc2)C1 (stereo not drawn) | -12% | 8% | 7% | 3 | 11µM* | 13%
CC(=O)Nc1ccc(S(=O)(=O)NNC(=O)C(=O)NNc2ccccn2)cc1 | 3% | 2% | 7% | 1 | -12% | 15%
COc1ccccc1NC(=S)NN=C(C)c1ccccn1 | . | -6% | . | . | . | 11µM*
Fc1ccc(NC(=S)NNc2ncc(C(F)(F)F)cc2Cl)c(F)c1 | ? | -21%[11.4 µM] | 0% | 0 | 5µM* | 22%[11.4 µM]
CC(=O)Oc1c(-c2ccco2)oc2ccccc2c1=O | ? | 25%[57.1 µM] | 11% | 2 | 13µM* | 10%[57.1 µM]
Cc1conc1NC(c1cccs1)c1ccc2cccnc2c1O (stereo not drawn) | 5.6µM* | . | -1% | -6 | 2.5µM* | .
CO/N=C/c1ccc(N2CCN(C(=O)c3ccc(F)cc3)CC2)c([N+](=O)[O-])c1 | 8.9µM* | -12% | 3% | -6 | ? | -1%
Cn1cccc1C(=O)N1CCN(S(=O)(=O)c2ccccc2)CC1 | . | 4% | . | . | . | 8%
Cc1ccccc1NC(=O)C(=O)NC(C)CCc1ccccc1 (stereo not drawn) | -12% | -8% | 1% | -10 | -29% | -1%
COc1ccc(C(=O)Nc2ccc(NC(=O)c3ccccn3)cn2)cc1 | 8% | 6%[57.1 µM] | 16% | 0 | 4% | 12%[57.1 µM]
Cc1sc(NC(=O)c2ccco2)c(C(c2cccnc2)N2CCCC2)c1C (stereo not drawn) | 5% | -2% | -2% | 1 | -14% | 7.9µM*
Cc1nc2cc(NC(=O)NC(C)(C)C)ccc2n1C | -2% | 6% | 4% | 2 | -5% | 21%
COc1ccc(-c2noc(CC(=O)Nc3ccc(Br)cc3C)n2)cc1 | . | 3% | . | . | . | 36%
CC(C)C(NC(=O)/C=C/c1cccc([N+](=O)[O-])c1)C(C)C | 2% | 2% | 2% | 4 | ? | 10%
CCNc1nc(SC(C(C)=O)C(C)=O)nc(N(C)C)n1 | -27% | 3% | -4% | 3 | 5µM* | -6%
O=C(NC(=S)NCC1CCCO1)C(c1ccccc1)c1ccccc1 (stereo not drawn) | 6.3µM* | -5% | 1% | -22 | 7.1µM* | -10%
CCOC(=O)N1CCN(S(=O)(=O)c2ccc(C(=O)Nc3nnc(C)o3)cc2)CC1 | ? | 3%[57.1 µM] | 1% | 5 | ? | 8%[57.1 µM]
N#CCCn1cc(/C=N/NC(N)=S)c(-c2ccc(-c3ccccc3)cc2)n1 | 3.2µM* | -14% | -2% | -1 | 1.1µM* | -10%
CCOc1ccccc1NC(=O)COC(=O)COc1c(Cl)cc(Cl)c2ccc(C)nc12 | . | 9% | . | . | . | 6%
S=c1[nH]nc(COc2ccccc2)n1-c1ccc(Cl)cc1 | . | -13% | . | . | . | ?
CNC(=O)C1CCC(Cn2c(=O)c3sccc3n(Cc3ccc(F)cc3)c2=O)CC1 (stereo not drawn) | . | 8%[57.1 µM] | . | . | . | 16%[57.1 µM]
S=c1[nH]nc(-c2ccco2)n1/N=C/C(Cl)=C/c1ccccc1 | 11µM* | 1% | -7% | -2 | 4µM* | -8%
CCc1ccc(OCC(=O)NCCc2ccc3c(c2)OCCO3)cc1 | . | -4% | . | . | . | 21%
O=C(N/N=C/c1cccnc1)c1ccco1 | ? | -17% | 2% | 4 | 5% | -19%
